Bioassay records as filed in PubChem BioAssay.
A selection: hits, their analogues and other compounds. The true share with any hit is near 3%.
LDHA inh: inhibitors of human lactate dehydrogenase A. purified LDHA, NADH/diaphorase-resazurin fluorescence; hits give low values. P00338. AID 1347041. activity change, % (values are at about 110 or 230 µM). hit rate 0.15% among 480,000; in the data active means activity change below about -30%; inconclusive means mostly about -25% to -30%;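 further: plate controls were DMSO wells for no effect and wells without enzyme for full effect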
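LDH5 2 nM; NADH 0.06 mM, pyruvate 0.2 mM; 200 mM Tris pH 7.4, EDTA, Tween-20; 5 min RT. Detection: diaphorase 0.133 mg/mL + resazurin 37 µM, fluorescence ex540/em590 at 0 and 20 min; normalized to enzyme-free and DMSO wells.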
Chronic BCR inh: blocks chronic active B-cell receptor signaling. ABC-DLBCL IkBa-CBG/CBR reporter, luminescence ratio, 4 h. Potency, µM (doses to about 46.1 µM), inactives show at the highest dose activity change, negative = inhibition, actives largely listed as inhibitors. AID 493014. hit rate 0.05% among 340,000; active means well fitted inhibition curve with a large enough effect in the signal ratio, with a control signal flat, not every such curve was filed as active; inconclusive means small, poorly fitted or top-dose-only effect, or effect the other way, or a change in a side signal; the % refers to the signal ratio;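 further: potency means the concentration at half of the fitted maximal effect; plate controls were basal doxycycline-induced cells for no effect and cells given 10 µM MG132 for full effect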
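Compounds up to 46 uM were incubated four hours with TMD8 cells whose green CBG68 luciferase is fused to IkappaBalpha; red CBR luminescence normalised the signal, and concentration-effect curves were fitted to fusion, red and ratio data.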
ALOX12 inh: ALOX12 (human) lipoxygenase inhibition. P18054. purified 12hLO, xylenol orange hydroperoxide absorbance. Potency, µM (highest dose often 108 µM), for the others: at the highest dose activity change, negative = inhibition, actives largely listed as inhibitors. hit rate 1.1% among 580,000. AID 1671190; active means well fitted inhibition curve with a large enough effect; inconclusive means small, poorly fitted or top-dose-only effect, or another doubt; inactive means no such curve, though single readings can be large or run the other way; further: potency means the concentration at half of the fitted maximal effect; on the % scale 0 is the no-effect control and ±100 the full control effect
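Purified human 12hLO (150 nM final) in 25 mM Hepes, 0.01% Triton X-100, pH 7.0 was preincubated 15 min at room temperature with compound. Then 40 uM arachidonic acid was added, 30 min. Hydroperoxide was read by Fe-XO absorbance ratio 573/405 nm.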
KCNH2 WT inh: inhibitors of human wildtype KCNH2 potassium channel; Q12809; U2OS, BacMam KCNH2, thallium flux FluxOr; hits give low values; activity change, % at 1.84 µM; hit rate 0.37% among 340,000; AID 720551;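 active means maximum activity change below -70%; inconclusive means maximum activity change between -70% and -50%; inactive means maximum activity change above -50%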; further: on the % scale 0 is the no-effect control and ±100 the full control effect
Target sequence (Q12809 whole entry, looked up): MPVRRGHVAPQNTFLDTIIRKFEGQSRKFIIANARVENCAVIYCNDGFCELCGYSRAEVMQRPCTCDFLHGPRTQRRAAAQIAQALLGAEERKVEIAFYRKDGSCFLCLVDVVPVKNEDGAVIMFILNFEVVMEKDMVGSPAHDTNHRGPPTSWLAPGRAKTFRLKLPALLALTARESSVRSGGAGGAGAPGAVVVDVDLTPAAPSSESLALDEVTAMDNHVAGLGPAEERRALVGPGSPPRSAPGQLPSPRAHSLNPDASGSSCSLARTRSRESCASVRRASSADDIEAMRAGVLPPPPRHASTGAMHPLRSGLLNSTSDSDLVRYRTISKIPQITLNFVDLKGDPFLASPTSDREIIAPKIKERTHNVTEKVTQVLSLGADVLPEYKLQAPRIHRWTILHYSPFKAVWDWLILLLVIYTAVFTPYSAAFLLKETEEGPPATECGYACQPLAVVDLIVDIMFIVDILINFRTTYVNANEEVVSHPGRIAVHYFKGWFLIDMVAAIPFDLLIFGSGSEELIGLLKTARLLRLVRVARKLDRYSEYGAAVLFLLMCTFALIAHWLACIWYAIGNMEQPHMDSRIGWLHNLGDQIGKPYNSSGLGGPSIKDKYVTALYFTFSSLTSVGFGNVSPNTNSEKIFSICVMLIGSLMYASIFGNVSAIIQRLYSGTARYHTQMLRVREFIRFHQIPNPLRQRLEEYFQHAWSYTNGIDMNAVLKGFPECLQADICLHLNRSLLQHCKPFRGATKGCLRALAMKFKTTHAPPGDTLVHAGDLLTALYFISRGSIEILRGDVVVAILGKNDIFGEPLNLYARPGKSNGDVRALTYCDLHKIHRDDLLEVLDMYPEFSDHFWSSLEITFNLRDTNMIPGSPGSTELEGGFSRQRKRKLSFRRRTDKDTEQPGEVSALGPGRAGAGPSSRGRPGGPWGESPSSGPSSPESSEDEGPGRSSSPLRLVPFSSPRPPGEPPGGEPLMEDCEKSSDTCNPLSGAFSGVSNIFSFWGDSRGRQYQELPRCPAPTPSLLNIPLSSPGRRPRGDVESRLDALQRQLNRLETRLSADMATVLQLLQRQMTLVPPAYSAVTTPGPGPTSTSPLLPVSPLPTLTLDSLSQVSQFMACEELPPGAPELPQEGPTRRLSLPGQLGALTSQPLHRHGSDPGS
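U2OS cells were transduced with wild-type KCNH2 virus (2.03 x 10^8 / mL) for 4 h at room temperature, then cultured overnight at 37 C. Thallium flux was read with FluxOr dye. Rate constants were normalized to DMSO controls.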
ClpP mod: qHTS Assay for Activators of ClpP; AID 651965, 2013; Potency, µM (top dose mostly 57.5 µM), for inactives: at the top dose activity change, negative = active; hit rate 1.9% among 340,000; purified B. subtilis ClpP, FRET peptide cleavage, 20 min; active means well fitted falling curve with a large enough effect; inconclusive means small, poorly fitted or top-dose-only effect; inactive means no such curve, though single readings can be large or run the other way; further: potency means the concentration at half of the fitted maximal effect; the source files actives as falling curves though it sought activators and does not explain the sign; nearly all actives have a fitted effect of over 65% in size
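ClpP 10 microg/mL final, pH 8 Tris/KCl buffer with BSA, glycerol, Tween-20; compound pinned in; FRET-FV substrate; RT 20 min; Ex320/Em430; ΔFRET vs ADEP 5.8 microM, DMSO, no enzyme.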
KCNH2 3.1 inh: inhibitors of human KCNH2 3.1 potassium channel isoform; hit rate 0.95% among 340,000; U2OS KCNH2 3.1, thallium flux FluxOr; hits give low values; activity change, % (tested at about 1.8 µM);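 active means maximum activity change below -70%; inconclusive means maximum activity change from -70% to -50%; inactive means maximum activity change above -50%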;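 further: thallium influx rate constant from kinetic fluorescence after stimulation buffer; on the % scale 0 is the no-effect control and ±100 the full control effect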
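U2OS cells transduced with KCNH2 3.1 mutant virus (1.77 x 10^8 /mL, 4 h), plated overnight at 37 C, loaded 45 min with FluxOr dye plus Red40 quencher. Thallium flux rate constant from kinetic reads after stimulation buffer, normalised to controls.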
* hit, by the source's call; ? = inconclusive; · = no result shown; ! = not active in a repeat; [ ] = another dose, or the depositor's remark.

SMILES	LDHA inh	Chronic BCR inh	ALOX12 inh	KCNH2 WT inh	ClpP mod	KCNH2 3.1 inh
COc1ccc2c(c1)S/C(=C\C(=O)c1ccncc1)N2C	0	2%	45µM*	6	0%	-2
Cn1c(CSCc2ccccc2Cl)n[nH]c1=S	-1	-1%	?	-9	0%	-10
Cc1ccc(C(C)C)c(OCC(=O)Nc2cccc(-c3nc4ncccc4o3)c2)c1	1	·	3%	·	22µM*	·
CCOC(=O)N1CCN(C(=O)NC2CCCCC2)CC1	-2	4%	-7%	2	0%	-71*
COCCn1nnnc1C(C(C)C)N(Cc1cccnc1)Cc1cc2cc(OC)ccc2[nH]c1=O (stereo not drawn)	1	-14%	-24%	-2	25µM*	-22
Cc1ccc(F)c(NC(=O)CCNC(=O)c2cccs2)c1	-1	·	-19%	·	·	·
CNC(=O)c1ccc2nc(-c3ccccc3)c(-c3ccccc3)nc2c1	-2	·	·	·	5%	·
Cc1nc(C)c(-c2ccc(SCc3cccc(F)c3)nn2)s1	-7	?	14%	0	-1%	-94*
O=C(NC(=S)Nc1ccc2c(c1)OCCO2)c1ccc(F)cc1Cl	-7	?	-12%	-7	-20%	-3
COc1ccc(C(=NNc2ccccc2C(=O)O)c2ccc(OC)cc2)cc1	-11	?	?	2	-1%	1
CNC(=O)[C@@H]1CN(S(=O)(=O)c2ccc3c(c2)CCC3)C[C@H]1c1n[nH]c(C)n1	·	·	6%	·	·	·
N#Cc1c2n(c3c(=O)n(CC(=O)c4ccc([N+](=O)[O-])cc4)cnc13)CCCCC2	-8	5%	-2%	-101*	-2%	-16
O=C(CN1CCN(Cc2ccc3c(c2)OCO3)CC1)Nc1ccc2c(c1)OCO2	0	?	5%	18	0%	?
COc1ccc(C2=NC(C)(C)Cc3cc(OC)c(OC)cc32)cc1OC	-6	?	?	6	0%	-18
CCNC(=O)NC(=O)CNc1ccccc1N(C)Cc1ccccc1	4	·	7.1µM*	·	·	·
COc1cccc(CNC(=O)c2cc3oc4ccccc4c3n2C)c1OC	-6	-2%	2%	6	25µM*	-8
Cc1ccn2c(NCc3ccc4c(c3)OCO4)c(-c3ccc(O)cc3)nc2c1	-10	?	7%	-12	?	-75*
CC1(C)Cc2c(c(-c3ccco3)nc3sc4c(NCC5CCCO5)ncnc4c23)CO1 (stereo not drawn)	0	11%	?	-1	16µM*	5
Cc1ccccc1N=Nc1c(C)[nH]n(C(N)=S)c1=O	-4	?	?	2	-7%	17
Cc1oc2cc(O)ccc2c(=O)c1-c1ccccc1	-4	-15%	-10%	-8	·	-3
Cc1cc(C)nc(SCc2ccc(C(=O)NNC(=O)Nc3cccc(Cl)c3)cc2)n1	-1	?	-28%	33	35µM*	5
Cc1ccc(S(=O)(=O)NCC(=O)OC2CCOC2=O)cc1 (stereo not drawn)	-6	-4%	0%	-126*	?	-95*
Cc1oc(-c2ccccc2)nc1CNC(=O)Nc1ccc(F)cc1	-9	·	?	·	·	·
Cn1c(=O)c2c(nc(Br)n2Cc2ccccc2Cl)n(C)c1=O	-6	1%	0%	1	2%	-88*
Cc1ccc(-c2ccc(/C=C/C(=O)c3ccccc3)o2)cc1Cl	5	·	11µM*	·	·	·
SMILES	LDHA inh	Chronic BCR inh	ALOX12 inh	KCNH2 WT inh	ClpP mod	KCNH2 3.1 inh
C=CCNC(=S)NCC=C	-9	0%	-9%	0	-1%	0
COC(=O)c1sc(-c2ccccc2)cc1NC(=O)Nc1ccccc1Cl	-9	·	-8%	·	7%	·
Oc1c(CN2CCCCC2)cc(Br)c2cccnc12	13	?	5.6µM*	-2	1%	9
O=C(C1CCCC1)N1CCc2nc(C3CC3)nc(-c3ccc(Cl)cc3)c2C1	·	·	5%	·	·	·
O=C(/C=C/c1ccccc1)NC(=S)NNC(=O)c1ccccc1	0	·	6.3µM*	·	·	·
Cn1c(CN2CCOC[C@H]2c2ncc(-c3ccc(Cl)cc3)[nH]2)nc2ccccc21	·	·	35µM*	·	·	·
Cc1cc2cc(NS(=O)(=O)c3ccccc3)ccc2[nH]1	-1	·	-29%	·	·	·
C=CCOc1ccc2c(C)c(CCC(C)C)c(=O)oc2c1	4	·	?	·	·	·
CN(Cc1ccccc1)C(=O)CCSc1nc(-c2ccc3c(c2)OCO3)cc(C(F)(F)F)n1	3	-6%	-2%	-2	18µM*	-39
S=c1[nH]nc(-c2ccco2)n1-c1ccc(Cl)cc1	0	-1%	40µM*	5	·	10
NNC(=O)CSc1cccc2cccnc12	-3	-7%	-3%	15	?	18
COc1cccc(C2NC(=S)NC3=C2CCc2ccccc23)c1 (stereo not drawn)	37	-2%	?	-8	12%	-7
CSc1nsc(/C=C/Nc2ccc(F)cc2)c1C#N	13	?	?	2	0%	0
Cc1cc(C)n(-c2nc3ccccc3nc2N2CCN(S(=O)(=O)c3ccc(C)c(C)c3)CC2)n1	-30*	·	30%	·	·	·
COc1ccc(NC(=O)c2cccc(-c3ccc(S(=O)(=O)N4CCCC4)cc3)c2)cc1OC	6	·	?	·	·	·
COc1ccc(-c2cc(C(=O)N3CCN(c4ccccc4F)CC3)c3ccccc3n2)c(OC)c1	-1	-2%	?	5	28µM*	5
CCSc1ccc2cc(C(=O)O)[nH]c2c1	-1	·	?	·	·	·
CCOc1ccc(NC(=O)CSCc2cc(=O)n3ccccc3n2)cc1	-10	·	?	·	·	·
COc1ccc(C(=O)NC(=S)NCc2ccccc2)cc1	-1	8%	0.71µM*	-7	-1%	-5
Cc1ccc2oc(-c3cccc(NC(=O)C4CCCO4)c3)nc2c1 (stereo not drawn)	4	10%	14%	-3	28µM*	5
COc1ccc(Cl)cc1-n1nnc(C(=O)Nc2cc(C)ccc2C)c1C	-1	·	6%	·	·	·
COc1cccc(-c2sc3cc(OC)c(OC)cc3c2-c2ccc(OCCN3CCCCC3)cc2)c1	-2	?	·	17	28µM*	-15
COc1ccc(-c2ccc(OC)c([C@H]3[C@H]4C=CC[C@@H](C)[C@@H]4C(=O)N3Cc3ccccc3)c2)cc1	-3	0%	-5%	-7	25µM*	3
C=C(C)C1CCC2(COC(=O)CCC(=O)O)CC[C@]3(C)C(CCC4[C@@]5(C)CCC(OC(=O)CCC(=O)O)C(C)(C)C5CC[C@]43C)C12 (stereo partly drawn)	2	·	?	·	·	·
